Data: PubChem BioAssay AID504334 (NMMLSC, 2011)
The source made the active and inactive calls.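 How the source made its calls: active means response relative to DMSO over 150%; inconclusive means yeast strain with under 70 recorded events; inactive means the rest.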

Assay: yeast AGP1-GFP fluorescence change, single-dose confirmation – cell-based, flow cytometry, S. cerevisiae, cherry pick set 3 (AID 504334);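 further: median GFP fluorescence per well by flow cytometry over the all cells gate; ratio of sample to mean DMSO control signal so DMSO = 100% not 0%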
Conditions: S. cerevisiae AGP1-GFP strain, 3 h, at 10 µM, hits give high values

With COCCCNc1nc(N)c([N+](=O)[O-])c(Nc2ccccc2OC)n1 as the compound, how does the percent response vs DMSO read?
Its percent response vs DMSO is 103% (inactive).

For Cc1ccc(-c2cc(C(F)F)nc(S(C)(=O)=O)n2)cc1, which percent response vs DMSO is on record?
The percent response vs DMSO was 110% (inactive).

For O=C(N/N=C/c1ccccc1O)c1cccc2ccccc12, which percent response vs DMSO is on record?
Its percent response vs DMSO is 99.8% (inactive).

For O=C(Nc1ccccc1)O/N=C1\CCCCC1c1ccc([N+](=O)[O-])cc1[N+](=O)[O-] (centres undefined), which percent response vs DMSO is on record?
Its percent response vs DMSO is 102% (inactive).

With Cc1ccc2c(Cl)cc(Cl)c(OCC(=O)O)c2n1 as the compound, how does the percent response vs DMSO read?
Its percent response vs DMSO is 109% (inactive).

With COC(=O)c1cc(=O)c2cccc(OC)c2[nH]1 as the compound, how does the percent response vs DMSO read?
The percent response vs DMSO was 99.4% (inactive).

Which percent response vs DMSO does the source give for CNc1nc(N)c([N+](=O)[O-])c(Nc2cccc(Cl)c2)n1 here?
Its percent response vs DMSO is 104% (inactive).

For Nc1cccc2c1C(=O)c1ccc(Cl)cc1C2=O, which percent response vs DMSO is on record?
Its percent response vs DMSO is 102% (inactive).

With CC(C)Nc1ncnc2ccc(Br)cc12 as the compound, how does the percent response vs DMSO read?
Its percent response vs DMSO is 99.4% (inactive).

Which percent response vs DMSO does the source give for COc1ccc(OC)c2c(C)cc(C)nc12 here?
The percent response vs DMSO was 97.1% (inactive).

For COCCCNc1nc(N)c([N+](=O)[O-])c(Nc2cc(OC)ccc2OC)n1, which percent response vs DMSO is on record?
The percent response vs DMSO was 100% (inactive).

For COc1cccc(N/C=C/C(=O)c2ccc(Cl)cc2)c1, which percent response vs DMSO is on record?
The percent response vs DMSO was 93.8% (inactive).

Which percent response vs DMSO does the source give for Nc1ccc(O)c2c1C(=O)c1ccccc1C2=O here?
The percent response vs DMSO was 103% (inactive).

With Cc1ccc2nc(-c3ccc(NC(=O)c4cccnc4)cc3)oc2c1 as the compound, how does the percent response vs DMSO read?
Its percent response vs DMSO is 93.8% (inactive).

With CS(=O)(=O)Oc1ccc(Br)c2cccnc12 as the compound, how does the percent response vs DMSO read?
The percent response vs DMSO was 96.4% (inactive).

With Brc1ccc2ncnc(NCc3ccccc3)c2c1 as the compound, how does the percent response vs DMSO read?
The percent response vs DMSO was 94.8% (inactive).

With Cc1ccc2c(Cl)cc(Cl)c(O)c2n1 as the compound, how does the percent response vs DMSO read?
The percent response vs DMSO was 109% (inactive).

For OCCNc1ncnc2ccc(Br)cc12, which percent response vs DMSO is on record?
The percent response vs DMSO was 101% (inactive).

Which percent response vs DMSO does the source give for CC(=O)C(CC(=O)N1CCCC1)C(=O)Nc1ccc(Cl)cc1 (centres undefined) here?
Its percent response vs DMSO is 100% (inactive).

With CCN(CC)C(=O)Oc1ccnc2cc(Cl)ccc12 as the compound, how does the percent response vs DMSO read?
Its percent response vs DMSO is 108% (inactive).

With C=CCNc1nc(N)c([N+](=O)[O-])c(Nc2ccccc2OC)n1 as the compound, how does the percent response vs DMSO read?
The percent response vs DMSO was 95.4% (inactive).

For O=C(Nc1ccc(-c2nc3ccccc3o2)cc1)c1cccnc1, which percent response vs DMSO is on record?
Its percent response vs DMSO is 100% (inactive).

For Nc1ncnc(Nc2cc(Cl)cc(Cl)c2)c1[N+](=O)[O-], which percent response vs DMSO is on record?
The percent response vs DMSO was 98.8% (inactive).

Which percent response vs DMSO does the source give for NC(=O)c1ccnc2c(O)cccc12 here?
Its percent response vs DMSO is 100% (inactive).

Which percent response vs DMSO does the source give for Oc1c(Cl)cc(Cl)c2cccnc12 here?
The percent response vs DMSO was 98.8% (inactive).

For CSc1ccccc1OCc1cc(C(=O)N2CCN(C)C(c3ccccc3)C2)no1 (centres undefined), which percent response vs DMSO is on record?
The percent response vs DMSO was 101% (inactive).

Which percent response vs DMSO does the source give for Cc1cc(C)c(NC(=O)CC(=O)c2ccccc2)c(Cl)c1 here?
Its percent response vs DMSO is 99.4% (inactive).

Which percent response vs DMSO does the source give for Cc1ccc(Nc2cc(=O)[nH]c(=O)[nH]2)cc1C here?
The percent response vs DMSO was 95.8% (inactive).

For Nc1c(O)ccc2c1C(=O)c1ccccc1C2=O, which percent response vs DMSO is on record?
The percent response vs DMSO was 110% (inactive).

For Cc1cccc(C)c1Nc1ncnc(N)c1[N+](=O)[O-], which percent response vs DMSO is on record?
The percent response vs DMSO was 102% (inactive).

For Cc1ccc(Nc2cc(=O)[nH]c(=O)[nH]2)cc1Cl, which percent response vs DMSO is on record?
The percent response vs DMSO was 102% (inactive).

With COc1ccc(N/C(C)=C/C(=O)c2ccccc2)cc1 as the compound, how does the percent response vs DMSO read?
The percent response vs DMSO was 98.4% (inactive).

With Cc1nc(Nc2ccc(Br)cc2Br)c([N+](=O)[O-])c(=O)[nH]1 as the compound, how does the percent response vs DMSO read?
Its percent response vs DMSO is 95.4% (inactive).

For O=C(Nc1ccccc1)ON=C1c2ccccc2-c2ccccc21, which percent response vs DMSO is on record?
Its percent response vs DMSO is 97.8% (inactive).

For COc1ccccc1-c1cc(C(F)(F)F)nc(S(=O)(=O)CCCC(=O)O)n1, which percent response vs DMSO is on record?
Its percent response vs DMSO is 110% (inactive).

With COc1cccc(NC(=O)CC(C)=O)c1 as the compound, how does the percent response vs DMSO read?
The percent response vs DMSO was 98.8% (inactive).

For C=CCNc1nc(N)c([N+](=O)[O-])c(Nc2cccc(Cl)c2)n1, which percent response vs DMSO is on record?
Its percent response vs DMSO is 92.1% (inactive).

For COc1cccc(N/C=C/C(=O)c2ccc(C)cc2)c1, which percent response vs DMSO is on record?
Its percent response vs DMSO is 99.8% (inactive).

With CC(=O)C(Cl)C(=O)Nc1ccccc1 (centres undefined) as the compound, how does the percent response vs DMSO read?
The percent response vs DMSO was 105% (inactive).
